Results on 37 sequences are retold here after paper PMC5700166.

This assay addresses T1, GST-Nv-NF-kB (Ser allele) (Nematostella vectensis, UniProt A7UNT2 2-411).
T1 sequence: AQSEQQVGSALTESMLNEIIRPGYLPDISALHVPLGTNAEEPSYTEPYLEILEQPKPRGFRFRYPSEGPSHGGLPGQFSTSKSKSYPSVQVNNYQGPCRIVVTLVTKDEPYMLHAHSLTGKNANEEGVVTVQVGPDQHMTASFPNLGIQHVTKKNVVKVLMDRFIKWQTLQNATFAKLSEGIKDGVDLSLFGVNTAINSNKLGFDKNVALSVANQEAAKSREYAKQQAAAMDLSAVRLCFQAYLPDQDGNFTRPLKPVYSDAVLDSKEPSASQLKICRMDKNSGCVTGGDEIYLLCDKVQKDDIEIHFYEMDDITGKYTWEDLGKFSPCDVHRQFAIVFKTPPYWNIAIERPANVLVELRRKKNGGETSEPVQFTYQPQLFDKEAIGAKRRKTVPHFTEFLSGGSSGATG
The assay is described as follows: protein-binding microarray (PBM); PBM: ~300 nM protein, 6 mM HEPES pH 7.8, 80 mM KCl, 0.5 mM EDTA, 0.5 mM EGTA, 6% glycerol, 35 ng/ul poly-dIdC, 1% milk, 1 h, room temperature; Ap Aiptasia and Nv Nematostella (sea anemones) / Co Capsaspora / Aq Amphimedon (sponge) / Dm Drosophila / Hu human; RHD is the Rel homology domain; high values mean tight binding. As to conditions: dsDNA, one strand shown.
In turn, “CCGATTAACATCACGGGGTTTTCTGATGTTAATCGGGTCTTGATTCGCTTGACGCTGCTG” yielded a binding signal of 5.22 z-score.

In turn, “CCGATTAACATCACGCATCCCCCTGATGTTAATCGGGTCTTGATTCGCTTGACGCTGCTG” came in with a binding signal of 6.09 z-score.

As to “CCGATTAACATCAGGCCTTCCCCTGATGTTAATCGGGTCTTGATTCGCTTGACGCTGCTG”, the binding signal amounted to 5.25 z-score.

For the sequence “CCGATTAACATCAGGGGGAGTACTGATGTTAATCGGGTCTTGATTCGCTTGACGCTGCTG”, the binding signal was determined as 5.81 z-score.

As for “CCGATTAACATCACATTGGGAAATGATGTTAATCGGGTCTTGATTCGCTTGACGCTGCTG”, the binding signal was determined as 1.58 z-score.

“CCGATTAACATCAGGACTGCCCCTGATGTTAATCGGGTCTTGATTCGCTTGACGCTGCTG” yielded a binding signal of 1.72 z-score.

With “CCGATTAACATCACAGAGTCCCCTGATGTTAATCGGGTCTTGATTCGCTTGACGCTGCTG”, the binding signal is 6.04 z-score.

“CCGATTAACATCAGAAATGCCCCTGATGTTAATCGGGTCTTGATTCGCTTGACGCTGCTG”: the binding signal is 3.44 z-score.

“CCGATTAACATCATTTCCGGAAATGATGTTAATCGGGTCTTGATTCGCTTGACGCTGCTG” gave a binding signal of 1.02 z-score.

In turn, “CCGATTAACATCATCAGGGGGGATGATGTTAATCGGGTCTTGATTCGCTTGACGCTGCTG” registered a binding signal of 3.78 z-score.

Take “CCGATTAACATCAAACCCCCCCATGATGTTAATCGGGTCTTGATTCGCTTGACGCTGCTG”: the binding signal was determined as 4.41 z-score.

For “CCGATTAACATCATGGGAAGGTTTGATGTTAATCGGGTCTTGATTCGCTTGACGCTGCTG”, the binding signal was 1.52 z-score.

Turning to “CCGATTAACATCAGGAACCCCCCTGATGTTAATCGGGTCTTGATTCGCTTGACGCTGCTG”, the binding signal stood at 5.44 z-score.

For “CCGATTAACATCAAAATCACCCCTGATGTTAATCGGGTCTTGATTCGCTTGACGCTGCTG”, the binding signal was 3.66 z-score.

“CCGATTAACATCAACTCCCCCCATGATGTTAATCGGGTCTTGATTCGCTTGACGCTGCTG” registered a binding signal of 4.05 z-score.

In the case of “CCGATTAACATCATACCCCCCCATGATGTTAATCGGGTCTTGATTCGCTTGACGCTGCTG”, the binding signal turned out to be 3.11 z-score.

Consider “CCGATTAACATCAGGGGTTTTACTGATGTTAATCGGGTCTTGATTCGCTTGACGCTGCTG”, for which the binding signal turned out to be 4.36 z-score.

For “CCGATTAACATCAGGGGACGTTATGATGTTAATCGGGTCTTGATTCGCTTGACGCTGCTG”, the binding signal stood at 4.91 z-score.

The sequence “CCGATTAACATCACTCCCCCCCCTGATGTTAATCGGGTCTTGATTCGCTTGACGCTGCTG” came in with a binding signal of 4.8 z-score.

“CCGATTAACATCAGGCGTTCCCCTGATGTTAATCGGGTCTTGATTCGCTTGACGCTGCTG” yielded a binding signal of 5.77 z-score.

“CCGATTAACATCAGGGGCTTACCTGATGTTAATCGGGTCTTGATTCGCTTGACGCTGCTG” showed a binding signal of 3.61 z-score.

In turn, “CCGATTAACATCAAAGCACCCCCTGATGTTAATCGGGTCTTGATTCGCTTGACGCTGCTG” showed a binding signal of 4.9 z-score.

With “CCGATTAACATCAGGGAAATTAATGATGTTAATCGGGTCTTGATTCGCTTGACGCTGCTG”, the binding signal was found to be 6.52 z-score.

Consider “CCGATTAACATCAAGGGGGGGGGTGATGTTAATCGGGTCTTGATTCGCTTGACGCTGCTG”, for which the binding signal is 4.84 z-score.

As to “CCGATTAACATCAAACCCCCCCTTGATGTTAATCGGGTCTTGATTCGCTTGACGCTGCTG”, the binding signal is 4.97 z-score.

Sequence “CCGATTAACATCATGCCCGGGAATGATGTTAATCGGGTCTTGATTCGCTTGACGCTGCTG” gave a binding signal of 1.07 z-score.

“CCGATTAACATCATCTCCCCCCATGATGTTAATCGGGTCTTGATTCGCTTGACGCTGCTG”: the binding signal came out at 3.69 z-score.

With “CCGATTAACATCAAGGGGGGGAATGATGTTAATCGGGTCTTGATTCGCTTGACGCTGCTG”, the binding signal came to 6 z-score.

Sequence “CCGATTAACATCAGACATGGGAATGATGTTAATCGGGTCTTGATTCGCTTGACGCTGCTG” showed a binding signal of 1.34 z-score.

The sequence “CCGATTAACATCACGAAAACCCCTGATGTTAATCGGGTCTTGATTCGCTTGACGCTGCTG” displayed a binding signal of 5.71 z-score.

On to “CCGATTAACATCAGGGGGGGAACTGATGTTAATCGGGTCTTGATTCGCTTGACGCTGCTG”, for which the binding signal is 6.12 z-score.

Sequence “CCGATTAACATCAGGGGGGAGACTGATGTTAATCGGGTCTTGATTCGCTTGACGCTGCTG” returned a binding signal of 5.69 z-score.

Sequence “CCGATTAACATCAGGGAGTTTACTGATGTTAATCGGGTCTTGATTCGCTTGACGCTGCTG” came in with a binding signal of 3.63 z-score.

The sequence “CCGATTAACATCAGAACCCCCCCTGATGTTAATCGGGTCTTGATTCGCTTGACGCTGCTG” displayed a binding signal of 5.04 z-score.

The sequence “CCGATTAACATCAGCCCCCCCCATGATGTTAATCGGGTCTTGATTCGCTTGACGCTGCTG” gave a binding signal of 2.7 z-score.

For the sequence “CCGATTAACATCAGGGAAAGGGATGATGTTAATCGGGTCTTGATTCGCTTGACGCTGCTG”, the binding signal amounted to 3.11 z-score.

Regarding “CCGATTAACATCAGGAAATACCCTGATGTTAATCGGGTCTTGATTCGCTTGACGCTGCTG”, the binding signal turned out to be 6.46 z-score.
